Source: PubChem (SRMLSC)
A340 absorber – absorbance at 340 nm; 65,000 tested, under 10 active; compound absorbance at 340 nm, fold over control; fold change at 10 µM; AID 708;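 active means at 10 µM dose, initial 340 nm absorbance at least 2 fold that of control wells; inactive means change under 2 fold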;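 further: initial absorbance extrapolated from kinetic A340 decline of NADH oxidation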
Fluor 339 460 – intrinsic fluorescence of library compounds, ex339/em460 – biochemical, MLSMR library, data from DPM-DC assay, artefact control, profiling panel | AID 709 | fluorescence fold increase at 10 µM | hit rate 5.5% among 65,000 | compound autofluorescence, ex339/em460 nm, NADH buffer; active compounds read high; 1 = no-compound wells, NADH background;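 active means at 10 µM, mean starting fluorescence two-fold or more over control wells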;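 further: signal is the first read of a kinetic run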
NADH enzymes – blocks coupling enzymes of NAD/NADH assays | IC50, µM (titrated, usually from 10 µM) | coupled PK/LDH NADH assays, four targets | AID 774 | hit rate 0.02% among 65,000;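 active means single-dose screening hits from any of four coupled enzyme assays that gave an IC50 when retested across doses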;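 further: the DPM-DC format reads NADH fluorescence rather than 340 nm absorbance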
Spn PMK inh – inhibitors of Streptococcus pneumoniae phosphomevalonate kinase | purified PMK, PK/LDH-coupled NADH absorbance 340 nm | hit rate 0.49% among 65,000 | inhibition, % at 10 µM;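 active means top-ranked compounds by inhibition in the single 10 µM screen, taking a fixed number of the strongest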
Spn DPM-DC inh – inhibitors of Streptococcus pneumoniae diphosphomevalonate decarboxylase | purified DPM-DC, PK/LDH coupled NADH fluorescence | calls only at 10 µM | hit rate 0.49% among 65,000 | AID 556;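 active means the 320 compounds with the highest percent inhibition in the single-dose primary screen, excluding strongly autofluorescent ones, cut at about 32% in these data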;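 further: kinetic rate of NADH fluorescence loss reporting ADP formed by the decarboxylase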
MK inhibit – inhibitors of Streptococcus pneumoniae mevalonate kinase; inhibition, % at 10 µM; purified MK, PK/LDH-coupled NADH absorbance 340 nm; AID 555; hit rate 0.48% among 65,000;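 active means ranked among the strongest by inhibition in the single 10 µM screen, a fixed top-ranked set picked for dose follow-up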
Of the large screens only hits and unclear results are named; the others gave an inactive call; ! = not confirmed by another sample. An excerpt weighted towards active compounds, which were near 6.8% of everything screened.

CCCCn1c(=O)[nH]c(=O)c2c1nc(-c1ccncc1)n2CCOC	none
CCOc1ccc(-c2cc(C(=O)NCCCN3CCN(CC)CC3)c3ccccc3n2)cc1	Fluor 339 460 5.2 (not shown: Spn DPM-DC inh)
CCc1c(C)nc(SCC(=O)CC(=O)OC(C)C)c(C#N)c1C	Fluor 339 460 2.2
CCOC(=O)c1[nH]c2cc(OC)c(OC)cc2c1NC(=O)c1ccc2c(c1)OCO2	none
COc1ccc(-c2cc(N3CCCC3)n3ncnc3n2)cc1	none
c1ccc(N2CCN(c3cnccn3)CC2)nc1	Spn DPM-DC inh active
CCN1CCCC1CNC(=O)c1cc2c(-c3cccc(OC)c3)nn(C)c2s1 (centres undefined)	Fluor 339 460 4.98 (not shown: Spn DPM-DC inh)
O=C(CN1CCN(C(=O)c2cccc(F)c2)CC1)NC1CCCCC1	none
COc1ccc(-c2cc(C(=O)Nc3ccccc3SC)no2)cc1OC	Fluor 339 460 2.2
Cc1sc2nc3ccc(N4CCCCC4)nn3c(=O)c2c1C	Fluor 339 460 2.44
CCCN(CCC)S(=O)(=O)c1ccc(C(=O)Nc2nnc(-c3cc(OC)cc(OC)c3)o2)cc1	none
Cc1ccc2cc(CN(CCN3CCCC3)C(=O)Nc3ccccc3)c(=O)[nH]c2c1C	none
Nc1cc(N)cc(-c2nc3ccccc3o2)c1	none
CC(C)N1CC=C2C(C#N)=C(N)C(C#N)(C#N)C(c3ccccc3)C2C1 (centres undefined)	none
COc1ccc(CNC2CC(=O)N(C)C2=O)cc1 (centres undefined)	none
Brc1c(CSc2nc3ccccc3o2)nc2ncccn12	Fluor 339 460 5.01 (not shown: Spn DPM-DC inh)
COc1cc(OC)c2c(C)c(Cl)c(=O)oc2c1	Fluor 339 460 3.66 (not shown: Spn DPM-DC inh)
COc1cccc(-c2nn(C)c3sc(C(=O)NCc4ccco4)cc23)c1	Fluor 339 460 3.02
Cc1ccc(-c2nc(C#N)c(NCc3ccco3)o2)cc1	Fluor 339 460 3.7 (not shown: Spn DPM-DC inh)
N#Cc1nc(-c2ccc(Cl)cc2)oc1NCCc1ccccn1	Fluor 339 460 2.4 (not shown: Spn DPM-DC inh)
COc1ccc(C(=O)NCCc2c[nH]c3ccccc23)cc1S(=O)(=O)N1CCOCC1	none
COc1ccc2c(c1)CCc1c(C(=O)N3CCCCCC3)noc1-2	none
O=C1CC(c2ccco2)CC2=C1C(c1ccccc1)n1nc(C(F)(F)F)nc1N2 (centres undefined)	Fluor 339 460 2.8
CCOC(=O)c1sc(C)c2c1NC1(CCCCC1)NC2=O	Fluor 339 460 3.86 (not shown: Spn DPM-DC inh)
CCCC(=O)Nc1ccc(N2CCN(C(=O)CCC)CC2)cc1	Spn DPM-DC inh active
CCc1nc(NCC(C)C)c(C#N)c2c1COC(C)(C)C2	Fluor 339 460 2.1 (not shown: Spn DPM-DC inh)
CCCCc1cc(=O)oc2cc(OCC(=O)N(CC)CC)c(Cl)cc12	none
O=C(Nc1c(-c2ccccc2)nc2ccccn12)c1ccco1	none
CCOc1cc(N2CCOCC2)c(OCC)cc1NC(=O)CN1CCc2ccccc2C1	MK inhibit 73.0
COC(=O)c1ccc(-c2ccc(CNCC(O)c3ccccc3)o2)cc1 (centres undefined)	Fluor 339 460 2.9 (not shown: Spn DPM-DC inh)
Cc1cccc(N(C)S(=O)(=O)c2ccc3[nH]cc(C(=O)N4CCOCC4)c(=O)c3c2)c1	Fluor 339 460 2.04
CC(C)COC(=O)n1c(SCC(=O)N(C)C)nc2ccccc21	none
N#Cc1cnn(-c2ccccc2)c1N	none
O=C(C1CCCCC1)N1CCC(c2nc3c(nnn3Cc3ccccc3Cl)c(=O)[nH]2)CC1	Spn DPM-DC inh active
O=C(NCc1ccc(F)cc1)c1cnc2sccn2c1=O	Fluor 339 460 2.15 (not shown: Spn DPM-DC inh)
N#Cc1nc(-c2ccccc2Cl)oc1NCc1ccco1	none
CC(C)(C)NC(=O)c1ccc2nccnc2c1	none
CC(=O)Nc1nonc1NC(=O)CSc1nc2ccccc2o1	none
COc1ccc(NC(=O)CSc2nc3c(c(=O)n2-c2ccc(C)cc2)SCC3)c(OC)c1	none
Oc1ccc(-c2nc3ncccn3c2Nc2ccc3c(c2)OCCO3)cc1	none
CC(C)c1ccc2oc(-c3cc(N)ccc3O)nc2c1	none
CC(=O)Oc1cc(OC(C)=O)c2c(C)cc(=O)oc2c1	Fluor 339 460 2.2 (not shown: Spn DPM-DC inh)
O=c1[nH]c2ccsc2c(=O)n1-c1ccc(F)c(Cl)c1	none
COc1ccc(-n2c(O)c(/C=N/n3cnnc3)c3ccccc3c2=O)cc1	Fluor 339 460 2.1 (not shown: Spn DPM-DC inh)
CCOc1cccc2sc(NC(=O)c3ccc(Br)s3)nc12	Fluor 339 460 2.09 (not shown: Spn DPM-DC inh)
CCc1c(C)c2cc(Cl)c(O)c(CN(C)C)c2oc1=O	Fluor 339 460 3.68 (not shown: Spn DPM-DC inh)
CCN(CC)C(=O)C1CCCN(Cc2ccccc2C(F)(F)F)C1 (centres undefined)	MK inhibit 45.0
